Experimental findings from PubChem BioAssay AID720706 (Broad Institute, 2013) are described below.

Hit rate of the full screen: of about 350,000 compounds, about 5,500 (1.6%) were called active.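 How the source made its calls: active means significant combined selectivity score with lowered wild-type GFP, culture density cut under 30%, mutant RFP and density less affected; inactive means any of these conditions unmet.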 The full list was thinned out, with actives kept by preference.

The nature of the experiment: GFP drop in mixed WT/humanized-ribosome E. coli culture – GFP/RFP fluorescence, OD600, single point, bacterial rRNA inhibitor project, primary screen (AID 720706). As to conditions: E. coli WT GFP vs humanized-ribosome RFP mutants, 24 h; GFP signal change (wild-type ribosome): stronger effect = lower value, DMSO median 0, no signal -100; OD600 change: measured here: OD600 growth, DMSO median 0, no signal -100; RFP signal change: measured here: RFP humanized mutant strains, DMSO median 0, no signal -100, concentration not given here.
As to `C[C@@H]1CN([C@@H](C)CO)C(=O)Cc2cc(NS(=O)(=O)c3ccc(Cl)cc3)ccc2O[C@H]1CN(C)C(=O)Nc1cccc2ccccc12`, the GFP signal change (wild-type ribosome) was -0.7% (inactive), the OD600 change was -5.33% and the RFP signal change worked out at 1.87%.

On to `Nc1ccc(N=Nc2ccccc2Cl)c(N)n1`, for which the GFP signal change (wild-type ribosome) was -31.4% (active), the OD600 change amounted to -18.6% and the RFP signal change is -5.26%.

On to `CNC[C@H]1Oc2ncccc2C(=O)N(C)C[C@@H]1C`, for which the GFP signal change (wild-type ribosome) is 2.83% (inactive), the OD600 change was 2.62% and the RFP signal change worked out at -0.315%.

For `CN(Cc1ccccc1)C(=O)C1CCCN(c2ncnc3c2nc2n3CCCCC2)C1` (stereo not given), the GFP signal change (wild-type ribosome) is -30.8% (active), the OD600 change is -19.4% and the RFP signal change stood at -2.82%.

Consider `COc1ccc(NC(=O)N[C@@H]2CC[C@H](CCn3cc(-c4ccc(OC)cc4)nn3)O[C@@H]2CO)cc1`, for which the GFP signal change (wild-type ribosome) is -3.5% (inactive), the OD600 change is -6.01% and the RFP signal change is 3.35%.

As to `C[C@H](CO)N1C[C@H](C)[C@@H](CN(C)Cc2ccc3c(c2)OCO3)OCCCC[C@H](C)Oc2ccc(NC(=O)Nc3ccc(C(F)(F)F)cc3)cc2C1=O`, the GFP signal change (wild-type ribosome) was 7.88% (inactive), the OD600 change worked out at -5.08% and the RFP signal change came to 3.82%.

As to `CCCN1[C@H](C(=O)N[C@H](C)c2ccccc2)[C@@H](CO)[C@@H]2Cn3c(ccc(-c4ccccc4)c3=O)[C@@H]21`, the GFP signal change (wild-type ribosome) is -1.92% (inactive), the OD600 change was -37.1% and the RFP signal change was 14.2%.

For the compound `Cc1noc(C)c1S(=O)(=O)N(C)C[C@H]1OCCCC[C@H](C)Oc2ccc(NC(=O)c3ccccc3)cc2C(=O)N([C@@H](C)CO)C[C@H]1C`, the GFP signal change (wild-type ribosome) was -1% (inactive), the OD600 change is -0.308% and the RFP signal change is 2.4%.

Consider `S=C(NCc1ccco1)Nc1ccc2c(c1)OCCO2`, for which the GFP signal change (wild-type ribosome) is 9.78% (inactive), the OD600 change amounted to 8.22% and the RFP signal change was -0.482%.

Regarding `Cc1ccccc1-c1ccc([C@H]2[C@H](CO)N3C(=O)CN(C(=O)c4cccnc4)C[C@@H]23)cc1`, the GFP signal change (wild-type ribosome) was -0.83% (inactive), the OD600 change was -6.48% and the RFP signal change was 5.21%.

With `COc1ccc2oc(C(=O)NCC(Cc3ccccc3)N(C)C)c(C)c2c1` (stereo not given), the GFP signal change (wild-type ribosome) is 0.609% (inactive), the OD600 change is -7.21% and the RFP signal change was 3.26%.

Take `CO[C@@H]1CN(C)C(=O)c2cc(NC(=O)NC3CCCCC3)ccc2OC[C@@H](C)N(C(C)=O)C[C@H]1C`: the GFP signal change (wild-type ribosome) is 1.07% (inactive), the OD600 change was 3.15% and the RFP signal change stood at -0.812%.

Regarding `Cc1ccc(NC(=O)N2CCC(c3nc4c(nnn4Cc4c(F)cccc4Cl)c(=O)[nH]3)CC2)cc1`, the GFP signal change (wild-type ribosome) was -32.9% (active), the OD600 change amounted to -18.6% and the RFP signal change was -4.28%.

Consider `O=C(C[C@H]1CC[C@H]2[C@@H](COC[C@@H](O)CN2S(=O)(=O)c2ccc(Cl)cc2)O1)NCCN1CCCCC1`, for which the GFP signal change (wild-type ribosome) is 0.039% (inactive), the OD600 change was 1.47% and the RFP signal change is -0.478%.

`CN(C)c1nc(=Nc2cccc(Cl)c2)ss1`: the GFP signal change (wild-type ribosome) is -20.6% (active), the OD600 change is -16.1% and the RFP signal change is 6.27%.

Turning to `CS(=O)(=O)N1CCc2cc(C(=O)Nc3ccccc3)ccc21`, the GFP signal change (wild-type ribosome) is 5.39% (inactive), the OD600 change came to 2.75% and the RFP signal change is 3.33%.

`COc1ccc(S(=O)(=O)Nc2ccc3c(c2)C(=O)N([C@H](C)CO)C[C@@H](C)[C@@H](CN(C)CC2CCCCC2)O3)cc1`: the GFP signal change (wild-type ribosome) was 3.31% (inactive), the OD600 change was -3.13% and the RFP signal change came out at -1.7%.

Take `COc1ccc(NC(=O)N(C)C[C@@H]2Oc3ccc(NS(=O)(=O)c4ccc(Cl)cc4)cc3C(=O)N([C@H](C)CO)C[C@@H]2C)cc1`: the GFP signal change (wild-type ribosome) was -1.87% (inactive), the OD600 change was -3.81% and the RFP signal change was 4.46%.

`CC1(C(=O)O)CCC(C(=O)Nc2ccc(Cl)c(Cl)c2)C1(C)C` (stereo not given): the GFP signal change (wild-type ribosome) is -23.4% (active), the OD600 change was -16.1% and the RFP signal change was -7.62%.

As to `O=C(NCc1ccccc1Cl)NC(=O)c1csc([N+](=O)[O-])c1`, the GFP signal change (wild-type ribosome) was 12.9% (inactive), the OD600 change worked out at 2.99% and the RFP signal change was 1.52%.

Regarding `CC(C)NC(=O)N(C)C[C@H]1Oc2ccc(NS(C)(=O)=O)cc2C(=O)N(C)C[C@@H]1C`, the GFP signal change (wild-type ribosome) is 2.01% (inactive), the OD600 change is 2.51% and the RFP signal change was -2.3%.

On to `O=C(c1ccncc1)N1CC(=O)N2[C@H](CO)[C@H](c3ccc(-c4ccccc4F)cc3)[C@@H]2C1`, for which the GFP signal change (wild-type ribosome) was 3.75% (inactive), the OD600 change was -1.79% and the RFP signal change was -0.215%.

Consider `Cc1c(C(=O)NCC(c2ccco2)N2CCCC2)oc2ccc(Cl)cc12` (stereo not given), for which the GFP signal change (wild-type ribosome) was -0.887% (inactive), the OD600 change was -24.2% and the RFP signal change is 6.54%.

In the case of `CCCNC(=O)C[C@H]1CC[C@H]2[C@@H](COC[C@H](O)CN2C(=O)Nc2c(C)noc2C)O1`, the GFP signal change (wild-type ribosome) is -3% (inactive), the OD600 change was 7.33% and the RFP signal change amounted to -4.75%.

For `CCc1noc(C)c1C(=O)Nc1nc(-c2ccccc2)cs1`, the GFP signal change (wild-type ribosome) is -30.7% (active), the OD600 change was -24.6% and the RFP signal change worked out at -5.38%.

Consider `CN(C)C(=O)c1ccc(-c2ccccc2[C@H]2[C@@H](CO)N(C(=O)C3CCCCC3)[C@H]2C#N)cc1`, for which the GFP signal change (wild-type ribosome) is -3.32% (inactive), the OD600 change was 0.601% and the RFP signal change was determined as -4.88%.

Consider `COC(=O)c1ccc(CSc2nc3ccccc3c(=O)n2-c2cccc(OC)c2)o1`, for which the GFP signal change (wild-type ribosome) was 1.15% (inactive), the OD600 change is -0.729% and the RFP signal change was 0.461%.

Regarding `Cc1noc(C)c1NC(=O)Nc1ccc2c(c1)C(=O)N([C@@H](C)CO)C[C@H](C)[C@@H](CN(C)C(=O)C1CCCCC1)OCCCC[C@@H](C)O2`, the GFP signal change (wild-type ribosome) is 1.51% (inactive), the OD600 change was 8.89% and the RFP signal change amounted to -0.802%.

In the case of `Cc1cccc(Nc2nc(-c3ccccc3)cs2)n1`, the GFP signal change (wild-type ribosome) was -36.3% (active), the OD600 change was -28.1% and the RFP signal change was determined as -6.26%.

With `CC1(C(=O)NS(=O)(=O)c2ccc3ccccc3c2)CCN1C(=O)C1(c2ccc(Cl)cc2)CCC1` (stereo not given), the GFP signal change (wild-type ribosome) was -33.2% (inactive), the OD600 change is -59.6% and the RFP signal change was determined as -12.6%.
